# Measured values published in PubChem BioAssay AID434970 (Sanford-Burnham Center for Chemical Genomics, 2010).
# About 310 (2.8%) of roughly 11,000 compounds were called active. No stated cut-off is given here; in the data, active means activity change below about -85%; inactive means the rest. What follows is part of a selection rich in actives, with near analogues and random picks from the rest.
# System: intestinal alkaline phosphatase [Mus musculus]
# Test: mouse intestinal phosphatase enzyme activation – biochemical, luminescence, single concentration, confirmation (AID 434970)
# Conditions: purified mouse IAP, CDP-Star luminescence, 30 min, at 10 µM; activation factor: measured here: IAP activation factor, stronger effect = higher value; activity change, negative = activation: stronger effect = lower value
SMILES,activation factor,"activity change, negative = activation"
COC(=O)Nc1ccc2c(c1)OCO2,0.903,9.6% (inactive)
C=C(C)c1cccc(C(C)(C)NC(=O)NCC2COCCO2)c1 (stereo not given),1.09,-9.1% (inactive)
O=C(Nc1ccc(Cl)cc1)C1CC(=O)n2c(nc3ccccc32)N1 (stereo not given),2.06,-106% (active)
O=C(Nc1ccc(Cl)cc1)N1CCC(c2nc(-c3ccccc3Cl)no2)CC1,1.1,-9.8% (inactive)
COc1ccc(NC(=O)NC2CC3CCCC(C2)N3Cc2ccccc2)cc1 (stereo not given),2.71,-171% (active)
COC(=O)c1ccccc1NC(=O)CCS(=O)(=O)c1ccc(Br)s1,1.05,-5% (inactive)
C[C@H]1CN([C@@H](C)CO)C(=O)c2cc(NC(=O)NC3CCCCC3)ccc2O[C@H]1CN(C)C(=O)Nc1ccc(C(F)(F)F)cc1,1.58,-58.1% (inactive)
CCCCCOc1ccc(C(=O)CCC(=O)NNC(=O)c2ccncc2)cc1,3.52,-252% (active)
O=C(Nc1cccc(Cl)c1)Nc1nnc(-c2ccccc2)o1,1.02,-2.05% (inactive)
CCCCCCCCCCCC(=O)NC(C(=O)OCC)C(O)c1cccc([N+](=O)[O-])c1 (stereo not given),1.03,-2.65% (inactive)
CCCCc1ccc(CC(=O)O)cc1,0.907,9.3% (inactive)
Cc1noc(-c2ccccc2)c1NC(=O)Nc1ccc(Cl)cc1,1.7,-70.2% (inactive)
CCN1C(=O)[C@H]2[C@H]3CN=C(SC)N3[C@@](CC)(C(=O)OC)[C@H]2C1=O,0.957,4.3% (inactive)
CCN(CC)S(=O)(=O)c1ccc(NC(=O)CN(c2cccc(F)c2)S(C)(=O)=O)cc1,0.911,8.85% (inactive)
Cc1ccc(-c2nnc(SCC(=O)NNC(=O)COc3cccc4ccccc34)n2C)cc1,1.03,-3.2% (inactive)
COC(=O)C1=C(C)NC2=C(C(=O)C(C(=O)OC)C(c3ccc(OC)cc3)C2)C1c1ccccn1 (stereo not given),1.07,-6.6% (inactive)
CSc1cccc(NC(=O)C2CCN(S(=O)(=O)c3ccc(F)cc3)CC2)c1,1.98,-97.7% (active)
COc1ccc(S(=O)(=O)Nc2ccccc2)cc1OC,0.947,5.35% (inactive)
COc1ccc(C2/C=C\CC(NS(=O)(=O)c3ccc(C)cc3)CC(=O)N2Cc2ccccc2F)cc1 (stereo not given),1.18,-17.7% (inactive)
O=C(Nc1ccc(Cl)cc1)C1CCN(C(=O)NC2CCCCC2)CC1,0.914,8.6% (inactive)
Cc1cc(-c2csc(NC(=O)c3ccc(=O)[nH]c3)n2)c(C)n1Cc1ccco1,0.347,65.4% (inactive)
O=C(Nc1ccc(Cl)cc1F)c1cc(S(=O)(=O)N2CCCCC2)ccc1F,1.11,-11.5% (inactive)
O=C(Nc1nccs1)C1CC2CCC1C2 (stereo not given),1.01,-0.6% (inactive)
CSc1ccc(-c2nc(CSCC(=O)NCCCN3CCOCC3)c(C)o2)cc1,0.847,15.3% (inactive)
Cc1onc(-c2ccccc2)c1C(=O)Nc1ccnn1C1CCCCC1,0.923,7.65% (inactive)

SMILES,activation factor,"activity change, negative = activation"
COc1ccc(C2=NO[C@@H]3C(=O)N(c4cccc(C)c4C)C(=O)[C@H]23)cc1OC,0.93,6.95% (inactive)
C#CCOCCOCCOCCNc1nc(N2CCN(C(=O)CCCCCCCCCCNC(=O)[C@H]([C@@H](C)CC)n3cc(CCCCN=C(N)N)nn3)CC2)nc(N2CCN(C(=O)CCCCCCCCCCNC(=O)[C@@H]([C@H](C)O)n3cc(C)nn3)CC2)n1,14.6,-1360% (active)
O=C(Nc1cc(Cl)cc(Cl)c1)c1cnn2cccnc12,0.974,2.55% (inactive)
O=C(NCCSCc1ccco1)Nc1cc(Cl)cc(Cl)c1,1.27,-27.2% (inactive)
Cc1noc(C)c1S(=O)(=O)N(C)C[C@H]1Oc2ccc(NC(=O)NC3CCCCC3)cc2C(=O)N([C@H](C)CO)C[C@@H]1C,1.82,-81.5% (inactive)
O=C(Cc1ccc(Cl)cc1)Nc1cccc(S(=O)(=O)N2CCCCC2)c1,1.4,-40.2% (inactive)
CC(C)C(=O)Nc1cccc(C(=O)Nc2ccc3c(c2)OCO3)c1,0.972,2.8% (inactive)
COc1ccc(S(=O)(=O)N(C)C[C@H]2Oc3ccc(NC(=O)Nc4ccc5c(c4)OCO5)cc3C(=O)N([C@H](C)CO)C[C@@H]2C)cc1,1.86,-86.1% (inactive)
CCc1nc2sc3c(c2c(=O)n1N)CCC3,0.913,8.65% (inactive)
Cc1cccc(NC(=O)NC2CCCCCCC2)c1,2.45,-145% (active)
S=C(Nc1ccc(Cl)cc1)NC1CC2CCC(C1)N2Cc1ccccc1 (stereo not given),1.64,-64% (inactive)
O=C(NCCNS(=O)(=O)c1ccccc1)c1cc(OCC(F)(F)F)ccc1OCC(F)(F)F,1.09,-9.5% (inactive)
O=C(Nc1nnc(SCc2ccccc2Cl)s1)C1COc2ccccc2O1 (stereo not given),0.965,3.5% (inactive)
COc1ccc(C2CC(c3cccc(C(F)(F)F)c3)=NN2c2ccc(S(N)(=O)=O)cc2)cc1 (stereo not given),1.51,-50.8% (inactive)
CCn1c(CNc2ccc(OC)cc2)nnc1SCC(=O)Nc1ccc(F)cc1,1.08,-7.7% (inactive)
O=C(Nc1cccc(Cl)c1)N1CCCC1,1.09,-8.6% (inactive)
CCOc1ccc(CC(=O)OCN2C(=O)c3ccccc3C2=O)cc1,0.926,7.35% (inactive)
Cc1nn(C)cc1CNC(=O)Nc1ccc(Cl)cc1,1.32,-31.6% (inactive)
C[C@H](CO)N1C[C@H](C)[C@@H](CN(C)S(=O)(=O)c2ccc(F)cc2)Oc2ccc(NC(=O)Nc3ccc4c(c3)OCO4)cc2C1=O,1.82,-81.6% (inactive)
CC(C)Cc1ccc(CN2CCC(n3nccc3NC(=O)C3CCCC3)CC2)cc1,1.98,-98.2% (active)
COc1cccc(NC(=S)NCCC(c2ccccc2)c2ccccc2)c1,3.53,-253% (active)
Cc1cccc(N2O[C@H]3C=CC2CCCC3)n1,1.02,-2.2% (inactive)
COc1ccc(Nc2nc(-c3cccs3)cs2)cc1,0.881,11.9% (inactive)
CCCCC1=CC2=C(c3ccco3)C(=O)C(C)(OC(=O)c3ccc(OC)cc3)C(=O)C2=CN1Cc1ccc2c(c1)OCO2 (stereo not given),0.503,49.7% (inactive)
C[C@H](CO)N1C[C@H](C)[C@@H](CN(C)C(=O)Nc2ccccc2)Oc2ccc(NC(=O)Nc3ccccc3)cc2C1=O,2.23,-123% (active)

SMILES,activation factor,"activity change, negative = activation"
COC(=O)c1c(NC(=O)Nc2ccc(Cl)cc2)sc(C)c1C,0.99,1% (inactive)
O=C(NCc1cccs1)C(NS(=O)(=O)c1cccc2nsnc12)c1ccccc1 (stereo not given),0.974,2.65% (inactive)
O=C(Nc1cccc(F)c1)C1CC(=O)N(c2ccc(Cl)cc2)C1 (stereo not given),1.07,-7.45% (inactive)
COc1cccc(-c2nn(-c3ccccc3)cc2C(=O)NCC(=O)O)c1,1.08,-8.2% (inactive)
CCOc1ccccc1NC(=O)N1CCC(NC(=O)c2cccc(C)c2)CC1,0.98,2% (inactive)
O=C(Nc1c(-c2ccccc2)nc2sccn12)c1ccccc1,0.907,9.25% (inactive)
CCOc1ccc(C2N(c3cc(C)on3)C(=O)C3CCCN32)cc1OC (stereo not given),1.05,-5.3% (inactive)
Cc1cccc(NC(=O)c2cn(-c3ccccc3)nc2-c2ccccc2)c1,1.64,-64% (inactive)
CCc1cccc(CC)c1NC(=O)CN1C2CCCC1CC(NC(=O)Nc1cccc(OC)c1)C2 (stereo not given),2.36,-136% (active)
CC(=O)Nc1ccc(SCC(=O)OCC(=O)NC(=O)NCc2ccco2)cc1,0.893,10.7% (inactive)
C[C@H](CO)N1C[C@H](C)[C@@H](CN(C)S(=O)(=O)c2ccc(F)cc2)Oc2ccc(NC(=O)NC3CCCCC3)cc2C1=O,2.2,-120% (active)
O=C(NC[C@@H]1CC[C@@H](Cc2ccc(-c3ccccc3)cc2)O1)Nc1ccc(Br)cc1,4.1,-310% (active)
Cc1ccc(NC(=O)Cn2cnc(C(=O)Nc3ccc(C)c(C)c3)n2)cc1C,1.05,-4.9% (inactive)
O=C(Nc1cccc(Cl)c1)Nc1nc(-c2ccc(Cl)cc2)cs1,2.1,-110% (active)
Fc1ccccc1Cn1nnc2c(NCc3ccccn3)ncnc21,0.966,3.35% (inactive)
CCCc1n[nH]c2c1/C(=N\O)CCC2,1.05,-5.35% (inactive)
Cc1ccc(C(=O)Nc2nnn(C)n2)cc1,1.1,-10.2% (inactive)
c1coc(C2Nc3cccc4cccc(c34)N2)c1,0.307,69.3% (inactive)
COc1ccc(NC(=O)C2CCCN2c2ccc(OC)c(OC)c2)cc1OC (stereo not given),1.14,-14.2% (inactive)
CCOC(=O)CN1C(=O)/C(=C2\SC(=S)N(NC(=O)c3cccnc3)C2=O)c2ccccc21,0.472,52.8% (inactive)
CN1CCN(NC(=O)Nc2cc(Cl)cc(Cl)c2)CC1,2.2,-120% (active)
CC(C)COc1ccc(CNC(=S)NCc2ccccc2)cc1,1.12,-11.7% (inactive)
O=C(Cn1cnc2c(NCc3ccccc3)ncnc21)NCc1ccc2[nH]ccc2c1,1.1,-9.85% (inactive)
CCOc1ccc(N2CC(C(=O)NCCCN3CCOCC3)CC2=O)cc1 (stereo not given),0.917,8.3% (inactive)
COc1ccc(NC(=O)Nc2ccc3c(c2)C(=O)N([C@H](C)CO)C[C@H](C)[C@@H](CN(C)S(=O)(=O)c2ccc(F)cc2)O3)cc1,2.01,-101% (active)
